# Where a name gives a salt, the structure may show the parent alone. ± gives the standard deviation of the averaged measurements.
# Tests used:
# Assay in all cases: growth (OD600 after 10 h); higher = more growth (less inhibition)
# [1] = system: E. coli TESEC Alr+ wild-type control; conditions: compound 0.1 mM; raw OD600 reference: median of DMSO wells 0.241, cell-free background 0.041
# Experimental: (§1)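 TESEC Mtb Alr E. coli, or the Alr+ wild-type control, in 384-well plates with Prestwick library compounds at 0.1 mM and 1% DMSO, across arabinose induction levels of 1E3 to 1E7 nM. Growth is read as OD600 after 10 h at 37 °C in triplicate biological replicates.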
# E. coli TESEC Mtb Alr [2] = conditions: compound 0.1 mM
# Experimental: as §1
# E. coli TESEC Mtb Asd = conditions: compound 0.1 mM
# Experimental: (§2)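 TESEC E. coli strains in which the native enzyme is deleted and replaced by arabinose-inducible Mtb Asd, DapB, CysH or TrpD, each grown in its selective medium. Strains were screened against the Prestwick library at 0.1 mM and 1% DMSO in 384-well format at low and high arabinose induction. Growth is read as OD600 after 10 h in triplicate.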
# E. coli TESEC Mtb DapB = conditions: compound 0.1 mM
# Experimental: as §2
# [3] = system: E. coli TESEC Alr+ wild-type control; conditions: compound 0.1 mM; raw OD600 reference: median of DMSO wells 0.49, cell-free background 0.052
# Experimental: (§3)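 TESEC Mtb Alr E. coli (ΔaraC ΔtolC ΔentC Δalr ΔdadX, arabinose-inducible Mtb Alr) or the Alr+ wild-type control strain, grown in defined M9-fructose medium without D-alanine in 96-well plates with Prestwick library compounds at 0.1 mM and 1% DMSO. Low Alr induction is 0.1 µM arabinose and high induction is 10 mM arabinose.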
# E. coli TESEC Mtb Alr [4] = conditions: compound 0.1 mM; remark: listed apart in the source
# Experimental: as §3
# [5] = arabinose 1000 nM, raw OD600 reference: median of DMSO wells 0.294, cell-free background 0.041
# [6] = arabinose 10000 nM, raw OD600 reference: median of DMSO wells 0.264, cell-free background 0.041
# [7] = arabinose 100000 nM, raw OD600 reference: median of DMSO wells 0.201, cell-free background 0.041
# [8] = arabinose 1000000 nM, raw OD600 reference: median of DMSO wells 0.193, cell-free background 0.041
# [9] = arabinose 10000000 nM, raw OD600 reference: median of DMSO wells 0.146, cell-free background 0.041
# [10] = arabinose induction (level): High, raw OD600 reference: median of DMSO wells 0.331, cell-free background 0.041
# [11] = arabinose induction (level): Low, raw OD600 reference: median of DMSO wells 0.417, cell-free background 0.041
# [12] = arabinose induction (level): High, raw OD600 reference: median of DMSO wells […], cell-free background 0.041
# [13] = arabinose induction (level): Low, raw OD600 reference: median of DMSO wells 0.227, cell-free background 0.041
# [14] = arabinose 100 nM, raw OD600 reference: median of DMSO wells 0.413, cell-free background 0.052
# [15] = arabinose 10000000 nM, raw OD600 reference: median of DMSO wells […], cell-free background 0.052
SMILES,growth [1],growth (E. coli TESEC Mtb Alr [2]; [5]),growth (E. coli TESEC Mtb Alr [2]; [6]),growth (E. coli TESEC Mtb Alr [2]; [7]),growth (E. coli TESEC Mtb Alr [2]; [8]),growth (E. coli TESEC Mtb Alr [2]; [9]),growth (E. coli TESEC Mtb Asd; [10]),growth (E. coli TESEC Mtb Asd; [11]),growth (E. coli TESEC Mtb DapB; [12]),growth (E. coli TESEC Mtb DapB; [13]),growth [3],growth (E. coli TESEC Mtb Alr [4]; [14]),growth (E. coli TESEC Mtb Alr [4]; [15])
CC[C@H](c1ccc(O)cc1)[C@@H](CC)c1ccc(O)cc1 [Hexestrol],0.0495 ± 0.0091,0.048 ± 0.0092,0.0398 ± 0.00072,0.0479 ± 0.0054,0.0459 ± 0.0019,0.0616 ± 0.024,0.0495 ± 0.0033,0.0486 ± 0.0013,0.0653 ± 0.019,0.054 ± 0.0072,0.054 ± 0.0093,0.0666 ± 0.025,0.05173 ± 0.0004
Cc1ccccc1N1C(=O)c2cc(S(N)(=O)=O)c(Cl)cc2NC1C (centres undefined) [Metolazone],0.214 ± 0.0042,0.226 ± 0.031,0.258 ± 0.0029,0.214 ± 0.0094,0.136 ± 0.004,0.1376 ± 0.00093,0.386 ± 0.049,0.422 ± 0.091,0.199 ± 0.038,0.254 ± 0.087,0.481 ± 0.062,0.4 ± 0.018,0.292 ± 0.011
CCCCOC(=O)c1ccc(O)cc1 [Butylparaben],0.137 ± 0.0043,0.148 ± 0.0023,0.213 ± 0.0083,0.157 ± 0.0026,0.131 ± 0.0015,0.15 ± 0.0048,0.174 ± 0.0066,0.193 ± 0.017,0.175 ± 0.011,0.2066 ± 0.00083,0.399 ± 0.014,0.376 ± 0.029,0.304 ± 0.019
CCC(C)n1ncn(-c2ccc(N3CCN(c4ccc(OCC5COC(Cn6cncn6)(c6ccc(Cl)cc6Cl)O5)cc4)CC3)cc2)c1=O (centres undefined) [Itraconazole],0.25 ± 0.006,0.321 ± 0.01,0.258 ± 0.0035,0.251 ± 0.012,0.171 ± 0.017,0.148 ± 0.005,0.421 ± 0.0098,0.462 ± 0.049,0.182 ± 0.035,0.217 ± 0.017,0.44 ± 0.018,0.441 ± 0.027,0.368 ± 0.015
O=C1CN(/N=C/c2ccc([N+](=O)[O-])o2)C(=O)N1 [Nitrofurantoin],0.0453 ± 0.00076,0.181 ± 0.0058,0.0822 ± 0.0037,0.04437 ± 0.00021,0.0737 ± 0.0054,0.0451 ± 0.00093,0.196 ± 0.034,0.341 ± 0.038,0.172 ± 0.009,0.218 ± 0.034,0.053 ± 0.00026,0.0546 ± 0.0087,0.055 ± 0.0017
CC(C)OC(=O)CCC/C=C\C[C@@H]1[C@@H](CC[C@@H](O)CCc2ccccc2)[C@H](O)C[C@@H]1O [Latanoprost],0.0604 ± 0.0021,0.05 ± 0.0017,0.0396 ± 0.0001,0.0525 ± 0.00065,0.04007 ± 0.00012,0.0545 ± 0.0034,0.0525 ± 0.0016,0.05293 ± 0.00021,0.0594 ± 0.0031,0.0554 ± 0.0022,0.195 ± 0.059,0.314 ± 0.037,0.0658 ± 0.011
O=C(COc1ccc(Cl)cc1)N1CCN(Cc2ccc3c(c2)OCO3)CC1 [Fipexide hydrochloride],0.13 ± 0.0038,0.146 ± 0.0033,0.138 ± 0.0033,0.154 ± 0.0017,0.0771 ± 0.0022,0.144 ± 0.0034,0.207 ± 0.039,0.214 ± 0.025,0.167 ± 0.0018,0.234 ± 0.024,0.303 ± 0.022,0.38 ± 0.029,0.168 ± 0.033
COc1ccc(C(=O)NCc2ccc(OCCN(C)C)cc2)cc1OC [Itopride],0.241 ± 0.0038,0.298 ± 0.0084,0.268 ± 0.011,0.229 ± 0.029,0.176 ± 0.0056,0.159 ± 0.0051,0.303 ± 0.083,0.365 ± 0.11,0.228 ± 0.028,0.268 ± 0.025,0.475 ± 0.063,0.407 ± 0.015,0.349 ± 0.0081

# — the supplement of paper PMC9262897, “Low-cost anti-mycobacterial drug discovery using engineered E. coli” (Nature Communications, 2022)
